{
  "source": "PubChem BioAssay (NCI)",
  "note": "This is part of a sample that, as a whole, favours compounds with a hit. Of some 83,000 tested, about 20% had one in any assay.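 Method: cells in 96-well plates; compound added at one concentration; 48 h incubation; percent growth measured; values under 10 scored active.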 Calls of active or inactive are those of the source.",
  "data": [
    {"system": "SF-295 CNS", "assay": "NCI-60 one-dose screen, 48 h (100 = growth as untreated, 0 = no growth, -100 = all killed)", "conditions": "10 µM unless noted", "values": [
      {"smiles": "COc1ccc(-c2nn(-c3ccccc3)cc2/C=C/C(=O)c2ccc(NC(=O)CCCCCCC(=O)NO)cc2)cc1", "growth": "119% (inactive)"},
      {"smiles": "O=C(NCCCNc1cc(-c2cn(-c3ccccc3)nc2-c2cccc(O)c2)ccn1)Nc1cccc(C(F)(F)F)c1", "growth": "-15.3% (active)"},
      {"smiles": "Cc1[nH]nc2ccc(-c3nc4cnc(N5CCN(C)CC5)cn4c3Nc3ccc(F)cc3Br)cc12", "growth": "66.3% (inactive)"},
      {"smiles": "O=C(/C=C/c1cccc(O)c1)c1ccc(O)cc1", "growth": "98.2% (inactive)"},
      {"smiles": "C#Cc1ccc(NC(=O)c2ccc(/C=C/C(=O)c3nccn3C)cc2)c(F)c1", "growth": "26.1% (inactive)"},
      {"smiles": "O=C(Nc1ccc(F)cc1)c1cc(-c2ccc(F)cc2F)ccc1O", "growth": "25% (inactive)"},
      {"smiles": "Oc1ccc(CSc2nnc(-c3ccc(Oc4ccccc4)cc3)o2)c2cccnc12", "growth": "1.44% (active)"},
      {"smiles": "Cc1ccc(NC(=O)c2ccc(CN3CCN(C)CC3)c(C(F)(F)F)c2)cc1Oc1ccc(-c2[nH]nc3ncnc(N)c23)cc1", "growth": "82.8% (inactive)"},
      {"smiles": "N#Cc1c(NC(=O)c2ccccc2C(F)(F)F)sc2c1CCC(=O)C2", "growth": "11% (inactive)"},
      {"smiles": "CCN(CC)c1ccc2cc(C(=O)NCCOCCOCCOCCn3cc(CCC(=O)Nc4ccc(C(=O)c5ccc(NC(=O)OC(C)(C)C)cc5)cc4)nn3)c(=O)oc2c1", "growth": "43.3% (inactive)"},
      {"smiles": "CS(=O)(=O)c1ccc(-c2nn(-c3ccccc3)cc2/C=N/NC(=O)c2ccncc2)cc1", "growth": "102% (inactive)"},
      {"smiles": "Cc1ccc(S(=O)(=O)N/N=C/c2cn(-c3ccc(F)cc3)nc2-c2ccc(S(C)(=O)=O)cc2)cc1", "growth": "103% (inactive)"}
    ]}
  ]
}
